# From PubChem BioAssay
# Active and inactive are the calls of the source. Unless noted, how the calls were made is not given here.
# Columns and labels:
# [1] = resazurin metabolic signal in HepG2 cells – cell-based, resazurin fluorescence, 24 h, PK04 Diversity Set, profiling panel (AID 1172); conditions: HepG2 viability, higher = more signal
# [2] = budding yeast growth changes without added modifier – OD600, strain BY4716, 24 h, basal condition, primary screen (AID 1173); conditions: S. cerevisiae BY4716 growth, OD600, 24 h; higher = more signal, called active from +8 up or from −8 down
# [3] = viability profiling in MM1S myeloma cells – cell-based, resazurin fluorescence, basal, 24 h, PK04 Diversity Set, profiling panel (AID 1174); conditions: higher = more signal, called active from +8 up or from −8 down;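 further: MM1S multiple myeloma cell line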
# [4] = molecular target: Dihydroorotate dehydrogenase (quinone), mitochondrial (Plasmodium falciparum (isolate 3D7)) (UniProt Q08210); assay: inhibition of P. falciparum DHODH – biochemical, C-terminal His tag, absorbance 600 nm, primary screen (AID 1175); conditions: PfDHODH enzyme, DCIP absorbance 600 nm; higher = more signal, called active from +8 up or from −8 down;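 further: recombinant parasite enzyme with a five histidine tag at its C terminus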
# Dihydroorotate dehydrogenase (quinone), mitochondrial (Plasmodium falciparum (isolate 3D7)), sequence (Q08210 whole entry, looked up): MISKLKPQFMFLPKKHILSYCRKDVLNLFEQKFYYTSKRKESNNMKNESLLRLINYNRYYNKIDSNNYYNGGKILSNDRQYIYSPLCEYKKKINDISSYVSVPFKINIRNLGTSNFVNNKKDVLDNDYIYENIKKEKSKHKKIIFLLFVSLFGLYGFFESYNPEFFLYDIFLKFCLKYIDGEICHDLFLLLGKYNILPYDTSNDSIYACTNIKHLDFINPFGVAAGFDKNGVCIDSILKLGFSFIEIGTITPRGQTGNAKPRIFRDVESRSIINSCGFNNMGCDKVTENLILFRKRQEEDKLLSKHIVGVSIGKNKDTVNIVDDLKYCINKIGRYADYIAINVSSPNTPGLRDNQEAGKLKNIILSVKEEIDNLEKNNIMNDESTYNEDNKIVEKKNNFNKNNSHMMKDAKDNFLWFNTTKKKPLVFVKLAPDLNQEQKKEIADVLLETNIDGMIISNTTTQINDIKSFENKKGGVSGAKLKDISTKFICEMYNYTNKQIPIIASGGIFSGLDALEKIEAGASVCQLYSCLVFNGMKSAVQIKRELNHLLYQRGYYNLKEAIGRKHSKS
# [5] = inhibition of PAO1 biofilm formation – strain PAO1, LB-PBS medium, absorbance 600 nm, primary screen (AID 1176); conditions: P. aeruginosa PAO1 growth/biofilm, A600, 12 h; higher = more signal
# [6] = growth modulation of vineyard yeast isolate – strain RM11-1a, OD600, basal, 24 h, primary screen (AID 1177);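 further: cultures grown under basal conditions with no added stressor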; conditions: S. cerevisiae RM11-1a growth, OD600, 24 h; higher = more signal, called active from +8 up or from −8 down
# [7] = growth of efflux-deficient E. coli DRC39 – strain DRC39, OD650, 24 h, E. coli filamentation inducers, primary screen (AID 1178);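 further: growth measured as culture turbidity by optical density at 650 nm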; conditions: E. coli DRC39 acrAB, higher = more signal, called active from +8 up or from −8 down
# [8] = growth of efflux-deficient E. coli DRC39 – strain DRC39, OD650, 48 h, E. coli filamentation inducers, primary screen (AID 1179);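 further: screen aims at cell division blockers that make cells filament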; conditions: E. coli DRC39 delta-acrAB growth, higher = more signal, called active from +8 up or from −8 down
# [9] = viability profiling in RPMI8226 myeloma cells – cell-based, resazurin fluorescence, basal, 24 h, PK04 Diversity Set, profiling panel (AID 1180); conditions: higher = more signal;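 further: RPMI8826 multiple myeloma cell line at 5000 cells per well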
# [10] = molecular target: E3 ubiquitin-protein ligase XIAP (Homo sapiens) (UniProt P98170); assay: small molecules binding XIAP protein – biophysical, small-molecule microarray, fluorescence 635 nm, primary screen (AID 1181); conditions: higher = more signal;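 further: score merges 667 nm emission and signal to noise over triplicate slides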
# E3 ubiquitin-protein ligase XIAP (Homo sapiens), sequence (P98170 whole entry, looked up, the tested form may be a part): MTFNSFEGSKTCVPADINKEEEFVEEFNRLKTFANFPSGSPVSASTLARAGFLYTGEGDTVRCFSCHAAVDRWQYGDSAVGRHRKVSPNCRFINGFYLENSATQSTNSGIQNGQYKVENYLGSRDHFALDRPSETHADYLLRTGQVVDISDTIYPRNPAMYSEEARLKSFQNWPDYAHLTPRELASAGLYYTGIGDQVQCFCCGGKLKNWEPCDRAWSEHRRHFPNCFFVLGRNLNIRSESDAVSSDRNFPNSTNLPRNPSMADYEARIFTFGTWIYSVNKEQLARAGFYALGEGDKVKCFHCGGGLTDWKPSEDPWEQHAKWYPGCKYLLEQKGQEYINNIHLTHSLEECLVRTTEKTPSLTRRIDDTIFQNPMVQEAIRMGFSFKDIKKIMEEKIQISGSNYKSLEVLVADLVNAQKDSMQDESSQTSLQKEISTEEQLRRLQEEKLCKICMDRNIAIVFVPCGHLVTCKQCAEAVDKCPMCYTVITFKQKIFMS
# [11] = system: XIP peptide (Xip251-270) binding; assay: XIP fragment 251-270 binding compounds – biochemical, small-molecule microarray, fluorescence 635/667 nm, 0.1 µg/mL protein, primary screen (AID 1182); conditions: fluorescent protein binding, 635 nm, higher = more signal, called active from +8 up or from −8 down
# [12] = system: XIP peptide (Xip251-270); assay: compounds binding XIP fragment 251-270 – biochemical, small-molecule microarray, fluorescence 635/667 nm, 0.5 µg/mL protein, primary screen (AID 1183); conditions: fluorescence 635 nm, higher = more signal
# [13] = blood-stage malaria parasite viability loss – strain 3D7, DAPI fluorescence, 100 nL, primary screen (AID 1184);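 further: parasites grown inside human red blood cells in medium with human serum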; conditions: P. falciparum 3D7 growth, 3 d, higher = more signal
# [14] = molecular target: Homeobox protein Hox-A13 (Mus musculus) (UniProt Q62424); assay: disruptors of Hoxa13 oligonucleotide interaction – biochemical, fluorescence polarization, labeled oligonucleotide, primary screen (AID 1185); conditions: Hoxa13:DNA binding, 15 min, higher = more signal, called active from +8 up or from −8 down
# Homeobox protein Hox-A13 (Mus musculus), sequence (Q62424 whole entry, looked up): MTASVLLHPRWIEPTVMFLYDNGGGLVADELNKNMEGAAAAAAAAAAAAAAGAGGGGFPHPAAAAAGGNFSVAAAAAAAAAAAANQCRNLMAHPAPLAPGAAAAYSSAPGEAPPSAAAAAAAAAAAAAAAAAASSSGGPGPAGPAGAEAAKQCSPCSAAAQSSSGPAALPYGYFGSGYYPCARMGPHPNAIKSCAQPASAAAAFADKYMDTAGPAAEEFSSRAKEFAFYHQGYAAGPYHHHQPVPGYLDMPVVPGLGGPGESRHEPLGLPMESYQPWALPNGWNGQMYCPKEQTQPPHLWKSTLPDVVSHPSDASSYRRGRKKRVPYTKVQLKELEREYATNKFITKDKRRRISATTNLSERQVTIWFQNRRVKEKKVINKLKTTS
# [15] = blockers of DNA damage checkpoint Chk1 activation – imaging, HeLa, hydroxyurea, phospho-Chk1 antibody, percent positive cells, primary screen (AID 1186); conditions: hydroxyurea-induced phospho-Chk1 immunofluorescence imaging, higher = more signal
# [16] = blockers of DNA damage checkpoint Chk1 activation – imaging, HeLa, hydroxyurea, phospho-Chk1 nuclear intensity, primary screen (AID 1187); conditions: hydroxyurea-induced phospho-Chk1 immunofluorescence imaging, higher = more signal
Compound,z-score [1],z-score [2],z-score [3],composite z-score [4],z-score [5],z-score [6],z-score [7],z-score [8],z-score [9],composite z-score [10],composite z-score [11],composite z-score [12],z-score [13],z-score [14],z-score [15],z-score [16]
COc1ccc(C#Cc2ccc3c(c2)[C@]2(C(=O)N3)[C@H](C(=O)N3CCc4cc(OC)c(OC)cc4C3)[C@H]3C(=O)O[C@H](c4ccccc4)[C@H](c4ccccc4)N3[C@@H]2c2ccc(O)cc2)cc1,-0.235,0.507 (inactive),-0.443 (inactive),-0.719 (inactive),1.45 (inactive),1.36 (inactive),0.0877 (inactive),0.307 (inactive),-0.482,-0.277,0.786 (inactive),0.578,-1.48,-1.05 (inactive),-0.24 (inactive),-0.218 (inactive)
C=C(COC)/C(=C/C[C@@H](OC(=O)c1ccncc1)c1ccc(CO)o1)c1cnc2ccccc2c1,0.7,0.705 (inactive),0.372 (inactive),-7.93 (inactive),0.379 (inactive),1.2 (inactive),0.16 (inactive),0.0648 (inactive),0.235,0.641,0.86 (inactive),0.726,-0.58,-5.9 (inactive),0.496 (inactive),0.671 (inactive)
C=C(/C(=C/C[C@@H](OC(=O)c1ccncc1)c1ccccc1OCCO)c1cc(C(=O)OC)ccc1OC)C(C)C,-0.0182,-0.0905 (inactive),-0.9 (inactive),-1.82 (inactive),0.424 (inactive),-0.0487 (inactive),0.315 (inactive),0.227 (inactive),-0.722,0.153,0.214 (inactive),0.596,-2.94,-3.84 (inactive),-1.77 (inactive),-1.86 (inactive)
C=CC[C@@]1(C(=O)N2CCCCC2)N=C(c2ccc(OCCCO)cc2)O[C@@H]1c1ccccc1,1.63,-3.63 (inactive),1.6 (inactive),-0.765 (inactive),-0.441 (inactive),0.404 (inactive),-0.212 (inactive),-0.155 (inactive),1.02,0.454,0.0703 (inactive),0.735,-2.09,-5.99 (inactive),-0.377 (inactive),-0.146 (inactive)
CCOc1cc(C(O)C2C=CC3C(=O)N(C)C(=O)C3N2N2CCCCC2)ccc1O (centres undefined),-1.1,1.62 (inactive),-0.791 (inactive),0.66 (inactive),0.614 (inactive),2.07 (inactive),-0.637 (inactive),-0.8 (inactive),-0.698,0.179,0.169 (inactive),0.333,-0.144,-5.25 (inactive),-0.595 (inactive),-0.839 (inactive)
CC(C)CNC(=O)[C@@H]1c2ccccc2C(=O)N(Cc2cc(F)cc(C(F)(F)F)c2)[C@H]1c1ccc(CO)cc1,0.564,-0.874 (inactive),0.895 (inactive),0.369 (inactive),0.801 (inactive),-0.604 (inactive),1.84 (inactive),1.42 (inactive),1.16,0.0651,1.02 (inactive),0.891,0.204,-3.02 (inactive),-0.478 (inactive),-0.515 (inactive)
COC(=O)[C@@]1(Cc2ccc(OC)cc2)[C@H]2c3cc(C(=O)N4CCCC4)n(CCc4cc5ccccc5[nH]4)c3C[C@H]2CN1C(=O)c1ccccc1,-0.406,1.3 (inactive),-1.24 (inactive),0.203 (inactive),0.756 (inactive),1.03 (inactive),0.009 (inactive),-0.655 (inactive),-0.818,-0.0685,1.64 (inactive),0.685,-1.66,-1.91 (inactive),-0.203 (inactive),-0.0973 (inactive)
CCCC[C@@H]1C[C@H]1[C@@H](NC(=O)c1cccnc1)c1ccc(-c2ccccc2)cc1,1.6,-3.34 (inactive),1.1 (inactive),-0.106 (inactive),-0.0982 (inactive),-0.402 (inactive),-0.88 (inactive),-0.762 (inactive),2.9,0.0302,-0.414 (inactive),-0.0356,-0.814,-3.43 (inactive),0.577 (inactive),0.452 (inactive)
COc1ccc([Si](C)(C)[C@H]2[C@H](CCn3cc([C@H](O)c4ccccc4)nn3)O[C@@]3(C(=O)N(Cc4ccc(N5CCC5=O)cc4)c4ccccc43)[C@@H]2C)cc1,-0.225,0.309 (inactive),-0.771 (inactive),0.65 (inactive),0.401 (inactive),1.07 (inactive),0.0302 (inactive),-0.422 (inactive),-0.0897,-0.022,0.588 (inactive),0.576,-1.87,-2.79 (inactive),-0.162 (inactive),-0.628 (inactive)
